# In PMC5540273 (PLoS ONE, 2017):
# Tests used:
# Conditions in all cases: concentration: 1 μM, replicates: in singlicate; n = 1
# MYO3B = test system: MYO3B
# NDR1 = test system: T1, NDR1
# T1 construct: gene STK38
# NDR2 = test system: NDR2
# NEK10 = test system: NEK10
# NEK11 = test system: NEK11
# NEK1 = test system: NEK1
# NEK2 = test system: NEK2
# NEK3 = test system: NEK3
# NEK4 = test system: NEK4
# NEK5 = test system: NEK5
# NEK6 = test system: NEK6
# NEK7 = test system: NEK7
# NEK9 = test system: NEK9
# NIK = test system: T2, NIK
# T2 construct: gene MAP3K14
# NIM1 = test system: T3, NIM1
# T3 construct: gene MGC42105
# NLK = test system: NLK
# OSR1 = test system: T4, OSR1
# T4 construct: gene OXSR1
# PAK1 = test system: PAK1
# PAK2 = test system: PAK2
# PAK3 = test system: PAK3
# 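Further: KINOMEscan kinase panel screen.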
SMILES,%Inh (MYO3B),%Inh (NDR1),%Inh (NDR2),%Inh (NEK10),%Inh (NEK11),%Inh (NEK1),%Inh (NEK2),%Inh (NEK3),%Inh (NEK4),%Inh (NEK5),%Inh (NEK6),%Inh (NEK7),%Inh (NEK9),%Inh (NIK),%Inh (NIM1),%Inh (NLK),%Inh (OSR1),%Inh (PAK1),%Inh (PAK2),%Inh (PAK3)
COc1cc2c(cc1OCCN1CCN(C)CC1)ncc1c3ccc(C#N)cc3[nH]c21,0%,52%,0%,15%,0%,0%,48%,33%,0%,0%,7%,0%,0%,76%,64%,0%,0%,24%,39%,0%
[2H]C([2H])(c1cccc(C(F)(F)F)c1C)n1ccn2c(=O)nc(N3CCOCC3)cc12 [GSK2336394],0%,0%,0%,7%,0%,0%,0%,1%,27%,4%,0%,0%,53%,0%,13%,0%,9%,0%,12%,13%
Cc1cccc(Cn2ccn3c(=O)cc(N4CCOCC4)nc23)c1 [GSK2297542],0%,33%,0%,14%,6%,12%,15%,15%,16%,19%,2%,0%,15%,0%,8%,15%,19%,18%,25%,3%
CN1c2ccc(NCc3ccc(F)cc3)cc2-c2c(cnn2C)S1(=O)=O,0%,22%,0%,2%,0%,0%,0%,33%,0%,0%,0%,0%,0%,7%,4%,0%,0%,0%,1%,0%
O=c1cc(N2CCOCC2)nc2n(Cc3cccc(C(F)(F)F)c3)ccn12 [GSK2297543],0%,16%,7%,0%,0%,0%,0%,0%,0%,0%,0%,0%,18%,25%,14%,32%,5%,6%,14%,14%
COc1cc(Nc2nccc(N3CCC(NC(=O)c4cccc(NC(C)=O)c4)C3)n2)cc(OC)c1OC (centres unmarked) [GSK1379754],0%,19%,0%,20%,0%,48%,7%,54%,24%,100%,37%,68%,49%,23%,5%,0%,6%,20%,20%,26%
CCn1cnc2c(N)ncnc21 [GW345098],0%,15%,8%,39%,0%,0%,13%,3%,12%,10%,29%,14%,0%,6%,0%,37%,0%,9%,0%,58%
CC(C)Oc1ccc2c(-c3ccnc(Nc4ccc(N5CCN(C)CC5)cc4)n3)cnn2n1 [GW696155],0%,86%,52%,97.6%,86%,86%,93.3%,98.5%,10%,100%,99.8%,92.6%,92.9%,21%,75%,47%,87%,83%,53%,28%
Cl.Oc1cccc(Nc2ccnc3cc(-c4ccncc4)ccc23)c1 [GW494601],0%,24%,37%,0%,49%,0%,0%,1%,0%,0%,0%,0%,0%,30%,0%,66%,0%,0%,0%,33%
O=c1cc(N2CCOCC2)nc2n(Cc3cccc(Cl)c3Cl)c(C3CC3)nn12 [GSK2358994],0%,0%,0%,20%,0%,0%,7%,5%,11%,0%,8%,21%,0%,0%,0%,22%,0%,16%,0%,0%
